Screening data: PubChem BioAssay, National Center for Advancing Translational Sciences (NCATS)
HCV inhibitor = HCV inhibition. Potency, µM (titrated, usually from 41.8 µM), without a hit: at the top dose activity change, negative = inhibition, most hits filed as inhibitors. 340,000 compounds, 3.4% hits. AID 651820. Huh7.5.1 HCVcc-Cre infection, luciferase reporter, 44 h; active means well fitted inhibition curve with a large enough effect; inconclusive means small, poorly fitted or top-dose-only effect, or another doubt; inactive means no such curve, though single readings can be large or run the other way
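1,000 cells/well; 4 h culture; + compound; + HCVcc-Cre (~0.5 moi); 44 h; luciferase substrate, RT 15 min; read 15 sec.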
Vaccinia Venus = inhibitors of vaccinia virus (Venus reporter). Vaccinia virus Venus reporter expression, fluorescence. Potency, µM (series often up to 36.5 µM), without a hit: top-dose activity change, negative = inhibition, most hits filed as inhibitors. 330,000 compounds, 0.46% hits. AID 720580; calls by dose curve; tested in A549 cells; further: nearly all actives have a fitted effect of over 30% in size
VACV mCherry inh = vaccinia inhibition (mCherry reporter); Potency, µM (doses to about 36.5 µM), for inactives: at the top dose activity change, negative = inhibition, most hits filed as inhibitors; AID 720579; 310,000 compounds, 0.63% hits; Vaccinia virus mCherry reporter infection, fluorescence; calls by dose curve; tested in A549 cells; further: nearly all actives have a fitted effect of over 35% in size
* = called active by the depositor; [ ] = remark or other dose. Only some compounds are listed: those with a hit (about 3.3% of all), similar ones and a draw of the others. On the % scale 0 is the no-effect control and ±100 the full control effect; potency means the concentration at half of the fitted maximal effect.

Results for Cc1ccc(CNc2ncnc3sc(C(=O)N4CCCC(C(N)=O)C4)c(C)c23)o1 (stereo not drawn) ?
Vaccinia Venus: 4.0%; VACV mCherry inh: -3.9%

What do the screens show for `O=C(Nc1cnn(Cc2ccc(F)cc2)c1)c1cc(-c2cccs2)on1`?
HCV inhibitor: 8.91µM*

Results for COc1ccc(C(=O)NNC(=O)CSc2nnc(C3CC3)n2C)cc1 ?
HCV inhibitor: 2.5%; Vaccinia Venus: -0.2%; VACV mCherry inh: -6.6%

What do the screens show for `CCOC(=O)c1c(NC(C)=O)sc2c1CCC(C=O)=C2Sc1ccccc1`?
HCV inhibitor: 2.82µM*; Vaccinia Venus: -19.4%; VACV mCherry inh: inconclusive

Results for COc1ccc(-c2oc3ncn(CCN4CCOCC4)c(=N)c3c2-c2ccc(OC)cc2)cc1 ?
HCV inhibitor: 12.6µM*

What do the screens show for `CCC(=O)Nc1cc(C)c(O)c(-c2nc3ncccc3o2)c1`?
Vaccinia Venus: -14.0%; VACV mCherry inh: -16.7%

What do the screens show for `CCOc1ccc(CC(=O)NCC(c2cccs2)S(=O)(=O)c2ccc(F)c(C)c2)cc1` (stereo not drawn)?
Vaccinia Venus: 0.8%; VACV mCherry inh: -10.9%

What do the screens show for `Cc1ccc(-n2nnnc2Sc2ccc(S(=O)(=O)NCCN(C)C)cc2[N+](=O)[O-])cc1`?
HCV inhibitor: 10µM*; Vaccinia Venus: 11.2µM*; VACV mCherry inh: inconclusive

Results for NC(=O)CSc1nnc(COc2ccccc2)n1Cc1ccco1 ?
HCV inhibitor: 7.1%

What do the screens show for `CN(CCOc1ccc(-c2ccn(S(=O)(=O)c3ccc(Cl)cc3)n2)cc1)c1ccccn1`?
HCV inhibitor: 1.12µM*

What do the screens show for `N#CC1(NC(=O)CN2C(=O)c3ccccc3C2=O)CCCCC1`?
HCV inhibitor: 13.6%

Results for O=C(Nc1ccc([N+](=O)[O-])cc1)Nc1ccc2c(c1)OCCO2 ?
HCV inhibitor: inconclusive; Vaccinia Venus: -11.9%; VACV mCherry inh: inconclusive

What do the screens show for `Cc1cc(C)nc(S[C@H]2C[C@@H](C(=O)N3CCN(c4ccccc4F)CC3)N(Cc3ccccc3C(F)(F)F)C2)n1`?
Vaccinia Venus: -3.6%; VACV mCherry inh: -1.3%

Results for O=C(c1ccc(-c2cc3ccccc3oc2=O)cc1)N1CCN(c2ccc(Cl)cc2[N+](=O)[O-])CC1 ?
HCV inhibitor: 10µM*; Vaccinia Venus: -20.8%; VACV mCherry inh: inactive

How did COc1cccc(/C=C/C(=O)c2ccc(NC3=NCCCS3)cc2)c1 do in these assays?
HCV inhibitor: -23.8%; Vaccinia Venus: -4.9%; VACV mCherry inh: inactive

Results for Cc1cc(=O)oc2c3c(cc(OCC(=O)NCc4ccncc4)c12)OC(C)(C)CC3 ?
HCV inhibitor: inconclusive; Vaccinia Venus: -3.5%; VACV mCherry inh: 4.2%

How did COc1cc(/C=N/NC(=O)Cc2ccc(Br)cc2)cc(OC)c1O do in these assays?
HCV inhibitor: inconclusive; Vaccinia Venus: 2.6%; VACV mCherry inh: -11.4%

How did COc1ccc(Cl)cc1NC(=O)CN(C1CCCCC1)S(C)(=O)=O do in these assays?
HCV inhibitor: 4.47µM*

Results for CC(=O)NC(c1cccc([N+](=O)[O-])c1)c1c(OC(C)=O)ccc2ccccc12 (stereo not drawn) ?
HCV inhibitor: -23.6%; Vaccinia Venus: -23.0%; VACV mCherry inh: -14.1%

How did O=C(NCCCN1CCCCC1)c1ccc2c(c1)sc1nc(-c3ccc(F)cc3)cn12 do in these assays?
Vaccinia Venus: inconclusive; VACV mCherry inh: -21.2%

How did COc1ccc(N2C[C@H](C)[C@@H](CC(=O)Nc3ccc(Br)cc3)C2=O)cc1 do in these assays?
Vaccinia Venus: -14.2%; VACV mCherry inh: inactive

Results for O=C1c2ccccc2NC(c2ccccc2OCc2ccccc2)N1Cc1ccco1 (stereo not drawn) ?
Vaccinia Venus: -6.4%; VACV mCherry inh: 6.3%

How did Cc1ccccc1Nc1c(-c2ccc(Cl)s2)nc2ccccn12 do in these assays?
Vaccinia Venus: -13.7%; VACV mCherry inh: -1.9%

How did COCCCNC(=O)c1ccc(NC(=O)N2CCCCc3ccccc32)cc1 do in these assays?
Vaccinia Venus: 1.8%; VACV mCherry inh: 13.9%

What do the screens show for `O=C(COCc1cc(-c2cccs2)on1)N1CCN(c2ccc(F)cc2)CC1`?
Vaccinia Venus: -12.3%; VACV mCherry inh: -18.7%

What do the screens show for `O=C(CCN1CCOCC1)N1c2ccccc2Sc2ccc(Cl)cc21`?
HCV inhibitor: -11.5%

How did O=C(Nc1ccc([N+](=O)[O-])cc1Cl)c1cc(Br)ccc1O do in these assays?
Vaccinia Venus: 0.794µM*; VACV mCherry inh: 3.55µM*
